Records with an inconclusive call do not appear. Activity calls are given as the source filed them. Unless noted, the call rests on the fitted dose curve.
Assays:
[1] = Nuclear factor erythroid 2-related factor 2/antioxidant responsive element (Nrf2/ARE) small molecule agonists: qHTS cell viability counter screen in human keratinocytes (AID 1919968; active means well fitted curve in the direction sought with a large enough effect in the repeat runs; an effect the other way counts as inactive or inconclusive; further: nearly all actives have a fitted effect of over 55% in size)
Procedure, shortened: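 KeratinoSens cells (HaCaT keratinocytes stably carrying an ARE-luciferase reporter) were seeded at 1,500 cells/well and rested 5 h at 37 C/5% CO2. They were then exposed to compounds in DMSO for 23 h. Viability was read by CellTiter-Fluor fluorescence after 1 h.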

[2] = Nuclear factor erythroid 2-related factor 2/antioxidant responsive element (Nrf2/ARE) small molecule agonists: luciferase reporter gene qHTS assay in human keratinocytes (AID 1919969); further: nearly all actives have a fitted effect of over 35% in size
[3] = biological target: Gonadotropin-releasing hormone receptor (Homo sapiens) (UniProt P30968); test: Human gonadotropin-releasing hormone receptor (GnRHR) small molecule agonists, calcium flux assay in GnRHR-HEK293 cells (AID 1920063); further: nearly all actives have a fitted effect of over 35% in size
Procedure, shortened: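 HEK293 cells stably expressing human GnRHR were plated 18 h at 37 °C, loaded with calcium dye 1 h at 37 °C, then given compound in agonist mode; fluorescence (Ex/Em 480/540) read kinetically for 3 min at 1 s intervals.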

[4] = biological target: KiSS-1 receptor (Homo sapiens) (UniProt Q969F8); test: Human kisspeptin (KISS1R) small molecule agonists, calcium flux assay in KISS1R-HEK293 cells (AID 1920064; active means well fitted curve in the direction sought with a large enough effect in the repeat runs; an effect the other way counts as inactive or inconclusive)
Procedure, shortened: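 HEK293 cells stably expressing human KISS1R were plated 18 h at 37 °C, loaded with calcium dye for 1 h at 37 °C, then given compound by pin tool. Fluorescence (Ex/Em 480/540) was read kinetically for 3 min.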

[5] = G protein-coupled receptor (GPCR) small molecule agonists, calcium flux assay: HEK293 wild type cell line counter screen (AID 1920065)
Procedure, shortened: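 Cells were plated and cultured 18 h at 37 C/5% CO2, then loaded with calcium dye for 1 h at 37 C. Compounds in DMSO were pin-transferred in agonist mode, and fluorescence (Ex/Em 480/540) was read kinetically for 3 min at 1 s intervals.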

[6] = p53 small molecule agonists, cell-based qHTS assay with human liver microsomes (AID 1963577);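 further: p53 response element beta-lactamase reporter cells with liver microsomes plus NADPH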
Procedure, shortened: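 p53RE-bla cells; 5 h settle, 37 C/5% CO2; cpd + HLM 0.5 mg/mL + NADPH 0.5 mg/mL (final); 16 h 37 C; LiveBLAzer 2 h RT dark; fluorescence readout.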

[7] = p53 small molecule agonists, cell-based qHTS assay with rat liver microsomes (AID 1963578)
Procedure, shortened: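 Rat liver microsome activation: microsomes 0.5 mg/mL, NADPH 0.5 mg/mL final; p53RE-bla cells, 16 h 37 C; LiveBLAzer readout, 2 h RT dark.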

[8] = p53 small molecule agonists, cell-based qHTS assay with human liver microsomes: qHTS cell viability counter screen (AID 1963579); further: nearly all actives have a fitted effect of over 45% in size
Procedure, shortened: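 Luminescent CellTiter-Glo read-out, 30 min at room temperature, gauged cytotoxicity in p53RE-bla cells exposed 16 h at 37 C to DMSO-dissolved compounds with metabolic activation by human liver microsomes and NADPH, each 0.5 mg/mL final.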

[9] = p53 small molecule agonists, cell-based qHTS assay with rat liver microsomes: qHTS cell viability counter screen (AID 1963580); further: nearly all actives have a fitted effect of over 45% in size
Procedure, shortened: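 p53RE-bla HCT-116 cells (4,000/well) rested 5 h at 37 C, then given Tox21 compounds in DMSO with rat liver microsomes (0.5 mg/mL final) plus NADPH (0.5 mg/mL final) for 16 h at 37 C. Viability read by CellTiter-Glo luminescence after 30 min at room temperature.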

[10] = p53 small molecule agonists, cell-based qHTS assay: qHTS cell viability counter screen (AID 1963581); further: nearly all actives have a fitted effect of over 45% in size
Procedure, shortened: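 p53RE-bla HCT-116 cells were exposed to compounds for 16 h at 37 C; after the beta-lactamase FRET read in the same wells, CellTiter-Glo was added and luminescence (intracellular ATP) read after 30 min at room temperature.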

[11] = p53 small molecule agonists, cell-based qHTS assay (AID 1963582; active means well fitted activation curve with a large enough effect in the signal ratio in the repeat runs, not every such curve was filed as active; the % refers to the signal ratio)
Procedure, shortened: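 p53RE-bla beta-lactamase reporter cells rested 5 h at 37 C/5% CO2, then received compounds in DMSO by pin transfer and were incubated 16 h at 37 C. LiveBLAzer B/G FRET substrate was loaded for 2 h at room temperature before fluorescence reading.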

[12] = biological target: 5-hydroxytryptamine receptor 2A (Homo sapiens) (UniProt P28223); test: 5-hydroxytryptamine receptor 2A (HTR2A) small molecule antagonists, cell-based qHTS assay (AID 1963586); further: nearly all actives have a fitted effect of over 45% in size
Procedure, shortened: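 Antagonist-mode intracellular calcium assay: DOI (4 nM) added after 5 min compound pre-incubation at room temperature to dye-loaded HTR2A-CHO cells. Fluorescence followed for 3 min, sampled every second.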

[13] = biological target: 5-hydroxytryptamine receptor 2A (Homo sapiens) (UniProt P28223); test: 5-hydroxytryptamine receptor 2A (HTR2A) small molecule agonists, cell-based qHTS assay (AID 1963587); further: nearly all actives have a fitted effect of over 30% in size; further: potency means the concentration at half of the fitted maximal effect
Procedure, shortened: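 HTR2A-CHO cells, plated 18 h at 37 C/5% CO2, dye-loaded 1 h at 37 C; compounds in DMSO added by pin tool (agonist mode). Intracellular calcium flux read as kinetic fluorescence on FDSS over 2 min at 1 s intervals.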

[14] = biological target: Muscarinic acetylcholine receptor M1 (Homo sapiens) (UniProt P11229); test: Cholinergic receptor muscarinic 1 (CHRM1) small molecule agonists, cell-based qHTS assay (AID 1963589); further: nearly all actives have a fitted effect of over 35% in size
Procedure, shortened: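 CHO cells stably expressing human CHRM1, seeded 18 h at 37 C/5% CO2, dye-loaded 1 h at 37 C, then given compound in agonist mode; intracellular calcium fluorescence read kinetically at 1 s intervals. Fifteen concentrations, three independent runs.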

[15] = cAMP Responsive Elements (CRE) small molecule agonists, cell-based qHTS assay (AID 1963590)
Procedure, shortened: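 CRE-bla HEK 293T cells in DMEM with 10% dialyzed FBS, NEAA, pyruvate and 25 mM HEPES were plated 18 h at 37 C/5% CO2, then exposed to compounds in DMSO for 3 h before LiveBLAzer B/G FRET substrate addition.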

[16] = cAMP Responsive Elements (CRE) small molecule antagonists, cell-based qHTS assay (AID 1963591; active means well fitted inhibition curve with a large enough effect in the signal ratio in the repeat runs, not every such curve was filed as active; the % refers to the signal ratio)
Procedure, shortened: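 CRE-bla HEK293T cells were plated 18 h at 37 °C/5% CO2, pinned with compound in DMSO, then stimulated with NKH477 at 0.25 uM final for 3 h. LiveBLAzer B/G FRET substrate was added and plates incubated 2 h at room temperature.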

[17] = biological target: Beta-2 adrenergic receptor (Homo sapiens) (UniProt P07550); test: Adrenergic beta2 receptor (ADRB2) small molecule antagonists, cell-based qHTS assay (AID 1963592); further: series mostly up to about 92 µM; nearly all actives have a fitted effect of over 50% in size
Procedure, shortened: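 Cells (CHO, stable ADRB2 overexpression) incubated 18-20hr at 37C; compounds added from DMSO; agonist mix (1nM isoproterenol, 100uM IBMX, 25uM Ro-20-1724) added; 0.5hr RT; d2-cAMP and anti-cAMP-cryptate added; 1hr RT; 665/615 nm read.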

[18] = biological target: D(2) dopamine receptor (Homo sapiens) (UniProt P14416); test: Dopamine D2 receptor (DRD2) small molecule agonists, cell-based qHTS assay (AID 1963594); further: nearly all actives have a fitted effect of over 35% in size; further: potency means the concentration at half of the fitted maximal effect
Procedure, shortened: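 HEK293 cells stably expressing DRD2 were cultured 24 h at 37 C, then given Ro20-1724 (0.1 mM final) and compounds for 10 min at room temperature. NKH477 (200nM) was then added for 30 min. cAMP was read by HTRF.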

[19] = biological target: D(2) dopamine receptor (Homo sapiens) (UniProt P14416); test: Dopamine D2 receptor (DRD2) small molecule antagonists, cell-based qHTS assay (AID 1963595; active means well fitted inhibition curve with a large enough effect in the signal ratio in the repeat runs, with a control signal flat; the % refers to the signal ratio)
Procedure, shortened: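 Stable D2 receptor HEK293 line, 24 h after seeding. Compound preincubated 10 min, then quinpirole (12 nM) with forskolin analogue NKH477 (200 nM), 30 min, room temperature. Detection by time-resolved FRET of cAMP.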

[20] = biological target: Muscarinic acetylcholine receptor M1 (Homo sapiens) (UniProt P11229); test: Cholinergic receptor muscarinic 1 (CHRM1) small molecule antagonists, cell-based qHTS assay (AID 1963588); further: nearly all actives have a fitted effect of over 40% in size; further: potency means the concentration at half of the fitted maximal effect
Procedure, shortened: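 CHRM1-CHO calcium-flux assay, antagonist mode. Cells were seeded 18 h, dye-loaded 1 h at 37 C and given compound for 5 min at RT, then acetylcholine was added at 50nM. FDSS fluorescence was read 3 min; 15 concentrations, three runs.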

Measured: Potency

Chain of Muscarinic acetylcholine receptor M1 (Homo sapiens) (P11229 whole entry, looked up): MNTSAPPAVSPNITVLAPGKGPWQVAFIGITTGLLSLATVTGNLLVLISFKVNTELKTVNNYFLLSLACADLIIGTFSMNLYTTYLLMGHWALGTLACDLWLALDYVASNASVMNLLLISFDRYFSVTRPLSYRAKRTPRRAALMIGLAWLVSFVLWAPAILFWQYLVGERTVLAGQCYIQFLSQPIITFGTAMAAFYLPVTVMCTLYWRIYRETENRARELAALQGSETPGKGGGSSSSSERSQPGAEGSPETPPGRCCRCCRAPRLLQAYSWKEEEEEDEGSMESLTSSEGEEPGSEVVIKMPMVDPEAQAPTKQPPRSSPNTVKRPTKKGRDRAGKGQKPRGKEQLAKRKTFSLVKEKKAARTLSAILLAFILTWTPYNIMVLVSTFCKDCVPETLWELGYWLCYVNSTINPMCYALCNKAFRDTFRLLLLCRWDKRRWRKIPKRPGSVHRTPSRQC
Chain of KiSS-1 receptor (Homo sapiens) (Q969F8 whole entry, looked up): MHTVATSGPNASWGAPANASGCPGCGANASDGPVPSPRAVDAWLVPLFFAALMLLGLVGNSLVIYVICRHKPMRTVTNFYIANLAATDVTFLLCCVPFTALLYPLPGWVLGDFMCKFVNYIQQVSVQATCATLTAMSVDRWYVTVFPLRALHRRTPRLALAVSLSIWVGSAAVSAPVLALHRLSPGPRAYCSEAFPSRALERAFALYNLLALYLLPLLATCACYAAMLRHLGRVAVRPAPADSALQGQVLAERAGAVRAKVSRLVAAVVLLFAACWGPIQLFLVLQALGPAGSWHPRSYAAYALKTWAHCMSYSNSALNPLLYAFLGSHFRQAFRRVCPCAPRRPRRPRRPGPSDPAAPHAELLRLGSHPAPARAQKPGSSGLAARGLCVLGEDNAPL
Chain of 5-hydroxytryptamine receptor 2A (Homo sapiens) (P28223 whole entry, looked up): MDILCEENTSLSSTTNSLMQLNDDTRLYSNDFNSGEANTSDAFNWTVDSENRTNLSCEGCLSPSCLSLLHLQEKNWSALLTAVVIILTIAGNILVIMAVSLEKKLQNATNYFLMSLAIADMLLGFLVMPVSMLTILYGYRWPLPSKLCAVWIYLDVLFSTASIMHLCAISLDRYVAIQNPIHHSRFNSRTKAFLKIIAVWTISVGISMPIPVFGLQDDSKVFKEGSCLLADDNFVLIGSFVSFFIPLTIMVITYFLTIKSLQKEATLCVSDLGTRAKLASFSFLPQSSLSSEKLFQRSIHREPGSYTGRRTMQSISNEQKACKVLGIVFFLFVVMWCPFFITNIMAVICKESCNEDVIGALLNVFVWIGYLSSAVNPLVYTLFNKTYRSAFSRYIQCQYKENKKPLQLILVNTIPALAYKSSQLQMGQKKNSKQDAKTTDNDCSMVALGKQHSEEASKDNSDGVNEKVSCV
Chain of D(2) dopamine receptor (Homo sapiens) (P14416 whole entry, looked up): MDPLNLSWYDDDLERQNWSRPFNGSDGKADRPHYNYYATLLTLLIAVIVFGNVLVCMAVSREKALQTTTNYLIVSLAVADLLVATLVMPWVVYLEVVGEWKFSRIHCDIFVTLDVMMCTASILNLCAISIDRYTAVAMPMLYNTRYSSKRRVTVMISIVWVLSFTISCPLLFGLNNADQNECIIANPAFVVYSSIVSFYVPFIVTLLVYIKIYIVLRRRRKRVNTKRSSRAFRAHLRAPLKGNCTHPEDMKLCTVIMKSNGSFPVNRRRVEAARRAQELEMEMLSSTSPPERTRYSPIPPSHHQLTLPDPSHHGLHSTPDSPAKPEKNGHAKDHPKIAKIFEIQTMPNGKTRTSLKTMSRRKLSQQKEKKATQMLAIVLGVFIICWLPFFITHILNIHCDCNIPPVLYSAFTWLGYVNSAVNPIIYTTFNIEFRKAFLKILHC
Chain of Beta-2 adrenergic receptor (Homo sapiens) (P07550 whole entry, looked up): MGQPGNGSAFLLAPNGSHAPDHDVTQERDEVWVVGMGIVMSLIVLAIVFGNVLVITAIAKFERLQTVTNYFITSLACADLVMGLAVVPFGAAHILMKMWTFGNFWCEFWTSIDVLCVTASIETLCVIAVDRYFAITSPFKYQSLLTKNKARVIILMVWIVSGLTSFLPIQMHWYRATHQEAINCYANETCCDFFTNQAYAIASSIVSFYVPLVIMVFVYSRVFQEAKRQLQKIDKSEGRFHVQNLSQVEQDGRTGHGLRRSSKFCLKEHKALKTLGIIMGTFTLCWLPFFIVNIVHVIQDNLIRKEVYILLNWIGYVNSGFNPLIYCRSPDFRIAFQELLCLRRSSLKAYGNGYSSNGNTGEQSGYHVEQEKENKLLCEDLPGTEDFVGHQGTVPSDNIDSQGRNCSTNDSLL
Chain of Gonadotropin-releasing hormone receptor (Homo sapiens) (P30968 whole entry, looked up): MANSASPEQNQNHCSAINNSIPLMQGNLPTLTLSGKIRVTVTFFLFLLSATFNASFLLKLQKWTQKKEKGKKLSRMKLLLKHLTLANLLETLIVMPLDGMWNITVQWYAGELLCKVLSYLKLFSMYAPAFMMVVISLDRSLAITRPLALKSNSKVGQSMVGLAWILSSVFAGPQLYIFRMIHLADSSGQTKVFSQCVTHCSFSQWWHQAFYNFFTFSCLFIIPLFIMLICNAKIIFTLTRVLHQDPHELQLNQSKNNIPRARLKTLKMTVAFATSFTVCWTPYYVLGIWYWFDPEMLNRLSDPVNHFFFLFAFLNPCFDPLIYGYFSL

CCCN(CCC)CCc1cccc2c1CC(=O)N2
active: [13] 16.9 µM | [18] 0.0619 µM
not listed: [20]
inactive: all other assays above

CN1Cc2cc(C(=O)N3CCC(C4CCNCC4)CC3)ccc2NC(CC(=O)O)C1=O (stereo unspecified)
active: [20] 1.3 µM
not listed: [14] | [15]
inactive: all other assays above

CCC(C(=O)OCCN(CC)CC)c1ccccc1 (stereo unspecified)
not listed: [20]
inactive: all other assays above

O=C(CCN1CCC(c2ccccc2)C1)c1ccc2c(c1)OCCO2 (stereo unspecified)
not listed: [14] | [16] | [19]
inactive: all other assays above

Cc1ccc(Cl)cc1Cl
not listed: [20]
inactive: all other assays above

COc1c(N2C[C@@H]3CCCN[C@@H]3C2)c(F)cc2c(=O)c(C(=O)O)cn(C3CC3)c12
active: [20] 6.5 µM
not listed: [14] | [17] | [18]
inactive: all other assays above

O=C(N[C@@H](Cc1ccccc1)[C@@H](O)C(=O)N1C[C@@H](O)[C@@H](O)C1)c1cc2cc(Cl)ccc2[nH]1
not listed: [14] | [15] | [19]
inactive: all other assays above

— PubChem BioAssay (Tox21)
